# Screening results deposited in PubChem by several laboratories.
# Beta cell apopt: inhibitors of cytokine-induced beta cell apoptosis, primary screen, luminescence; INS-1E cytokine-induced death, ATP luminescence, 48 h; percent of positive-control rescue, neutral wells zero; protection from apoptosis, % (no concentration beside the values); 300,000 compounds, 0.8% hits;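 active means Every replicate reaches about 75%, or at least half do and their mean reaches it too, limit read from the data; inconclusive means At least half of replicates reach the limit but their mean does not; inactive means Under half of replicates reach the limit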;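 further: higher means more ATP so stronger rescue from cytokine killing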
# MPTP inh: mitochondrial permeability transition pore inhibitors, primary screen, biochemical, isolated mouse mitochondria, absorbance. Ca2+ swelling absorbance, 30 min. 360,000 compounds, 1.4% hits. inhibition, % at 10 µM;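 active means inhibition of 50% or more, scaled per plate between neutral and stimulator controls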
# Mdm2 MdmX PPI: inhibitors of human Mdm2-MdmX association, primary screen, cell-based, luminescence, split luciferase, SaOS-2, uHTS | AID 485346, 2010 | SaOS-2 split-luciferase Mdm2/MdmX complementation | Protein Mdm4 (Homo sapiens) + E3 ubiquitin-protein ligase Mdm2 (Homo sapiens), … | 330,000 compounds, 3% hits | inhibition, % at 8 µM;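 active means inhibition of at least 50% at 8 µM in the primary screen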
# Target sequence (O15151 whole entry, looked up): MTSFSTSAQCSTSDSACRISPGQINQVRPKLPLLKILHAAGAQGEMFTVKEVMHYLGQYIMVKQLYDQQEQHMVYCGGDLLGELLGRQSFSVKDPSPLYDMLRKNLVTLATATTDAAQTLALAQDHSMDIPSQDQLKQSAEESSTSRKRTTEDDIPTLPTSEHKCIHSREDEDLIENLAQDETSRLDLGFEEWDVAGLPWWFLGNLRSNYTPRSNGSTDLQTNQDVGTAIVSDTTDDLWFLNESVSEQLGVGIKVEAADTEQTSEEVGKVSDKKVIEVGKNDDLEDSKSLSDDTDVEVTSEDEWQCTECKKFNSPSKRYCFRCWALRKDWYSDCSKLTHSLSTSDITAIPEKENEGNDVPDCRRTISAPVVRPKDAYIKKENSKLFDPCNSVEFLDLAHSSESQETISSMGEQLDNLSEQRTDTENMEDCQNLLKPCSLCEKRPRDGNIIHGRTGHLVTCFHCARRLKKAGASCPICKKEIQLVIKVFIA
# Target sequence (Q00987 whole entry, looked up): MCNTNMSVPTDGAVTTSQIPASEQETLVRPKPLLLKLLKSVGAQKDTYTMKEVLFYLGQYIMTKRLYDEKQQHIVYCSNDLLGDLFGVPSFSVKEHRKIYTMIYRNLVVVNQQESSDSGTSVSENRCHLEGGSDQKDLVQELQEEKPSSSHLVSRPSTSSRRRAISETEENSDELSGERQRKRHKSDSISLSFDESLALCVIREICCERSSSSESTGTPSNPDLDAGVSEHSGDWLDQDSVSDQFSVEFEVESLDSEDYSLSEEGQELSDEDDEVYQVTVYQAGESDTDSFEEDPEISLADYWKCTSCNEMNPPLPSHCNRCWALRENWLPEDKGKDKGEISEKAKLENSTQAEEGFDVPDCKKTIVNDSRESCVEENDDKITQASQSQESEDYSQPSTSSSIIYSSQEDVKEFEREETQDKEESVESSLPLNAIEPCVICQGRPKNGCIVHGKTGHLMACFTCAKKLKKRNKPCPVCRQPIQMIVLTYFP
# CSC inhib: cancer stem cell viability inhibitors, primary screen, luminescence; 300,000 compounds, 1.1% hits; AID 2717, 2010; cancer stem cell-like cells viability; inhibition, % at 7.5 µM; in the data active means inhibition above about 75%; inconclusive means no clear call, values can overlap the other calls; tested in HMLE shEcad cells
# Calb FLC: C. albicans growth inhibition with fluconazole, primary screen, CaCi-2 strain, Alamar Blue fluorescence; 300,000 compounds, 0.57% hits; C. albicans CaCi-2 (fluconazole-resistant clinical isolate) + fluconazole, 48 h; AID 1979, 2009; growth inhibition, % (test concentration not listed);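 active means growth inhibition above about 58% in most replicates, limit read from the data, passing the limit was not always enough; inconclusive means exactly half the replicates above a set limit; inactive means most replicates below a set limit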;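 further: all wells also contain fluconazole at 8 µg/ml as a sub-toxic cotreatment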
# Mdm2-MdmX conf: Mdm2-MdmX complex disruptors, retested hits, confirmation, luminescence, single concentration; shares compounds with Mdm2 MdmX PPI; Mdm2-MdmX binding, luminescent assay; inhibition, % at 8 µM; 10,000 compounds, 55% hits; AID 489028, 2010; in the data active means inhibition above about 40%
# FLuc counter: full-length luciferase signal inhibition, confirmation, counter-screen for Mdm2/MdmX interaction inhibitor project, cell-based, single concentration, SaOS-2. shares compounds with Mdm2 MdmX PPI. SaOS-2 full-length luciferase counterscreen, luminescence. inhibition, % at 8 µM. 6,200 compounds, 77% hits. AID 504607, 2011;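 active means mean inhibition at 8 µM reaching about 37%, which flags the compound as non-specific, limit read from the data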;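 further: p53-null SaOS-2 cells with luciferase driven by a doxycycline-inducible promoter; compound on cells about two nights before reading with doxycycline added after day one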
# A number is an active result; . = inactive; ? = inconclusive; / = no result given. The list is not random: actives were taken first. Their share in the collection is about 4.8%.
SMILES,Beta cell apopt,MPTP inh,Mdm2 MdmX PPI,CSC inhib,Calb FLC,Mdm2-MdmX conf,FLuc counter
CC(C)(CNC(=O)Cc1ccc(NS(=O)(=O)c2cccc(C(F)(F)F)c2)cc1)N1CCOCC1,/,.,.,.,.,/,/
CCC(CC)C(C(=O)NCc1ccccc1)N1CCN(c2cccc(C)c2C)CC1 (stereo not drawn),/,.,/,/,/,/,/
Oc1c(C(c2cccs2)N2CCN(c3ccccc3)CC2)ccc2cccnc12 (stereo not drawn),108.9,/,50.9,87.9,/,82.0,.
O=C(O)CCC(=O)c1ccc(C2CCCCCC2)cc1,/,.,/,/,/,/,/
CCCn1c(C)cc(/C=C(\C#N)C(=O)OCC(=O)N(CC)c2c(N)n(Cc3ccccc3)c(=O)[nH]c2=O)c1C,/,.,/,/,/,/,/
CCOc1ccc2c(c1)C(=O)C(=O)N2CC1COc2ccccc2O1 (stereo not drawn),.,.,69,.,.,.,/
CCOC(=O)N1CCN(C(=O)C[C@@H]2C[C@@]3(C(=O)OCC)CCCC=C3N(Cc3ccco3)C2=O)CC1,/,.,/,/,/,/,/
Cc1ccc(C(=O)N2CCOCC2)c(F)c1F,.,.,.,.,.,/,/
CCn1c(=O)c([N+](=O)[O-])c(NCCN(C)C)c2ccccc21,.,.,.,.,.,/,/
CN(C)C1=NC[C@H](Cc2ccccc2)N1CCCC1CCCC1,.,.,53.5,.,/,.,68.1
COc1cccc(C(C(=O)NCc2ccccc2)N2CCN(c3cccc(C)c3C)CC2)c1OC (stereo not drawn),/,.,/,/,/,/,/
CCc1c(C#N)c(SCCC(=O)Nc2ccc(F)cc2)nc2c1C(=O)CC(C)(C)C2,.,.,56,.,.,.,/
CC(=O)Nc1ccc(-c2ccnc3c2CC(C)(C(=O)NCc2cccc(Cl)c2)O3)cc1 (stereo not drawn),/,.,/,/,/,/,/
COc1cc(/C=C/C(=O)c2ccc3c(c2)OCCO3)cc(OC)c1OC,.,.,67,.,.,46,66
Cc1nccc(-c2ccc(-n3cnc4ccccc43)cc2)n1,.,.,.,.,.,/,/
CCCNC(=O)Nc1ccc2c(c1)OC[C@H](C)N(C(=O)C1CCCCC1)C[C@@H](C)[C@H](OC)CN(C)C2=O,/,.,/,/,/,/,/
COc1ccc(-c2ccc(C#N)c(SCC(=O)Nc3sc4c(c3C#N)CCC4)n2)cc1OC,.,.,97.3,.,.,62.8,102.1
CCOc1ccc(NC(=NCc2ccc3c(c2)OCO3)SC2CC(=O)N(c3ccccc3)C2=O)cc1 (stereo not drawn),/,.,60,.,.,.,/
c1ccc2c(c1)ncn2-c1ccc(-c2ccnc(-c3ccncc3)n2)cc1,.,.,53,.,.,.,/
COc1ccc(-c2cc(=O)oc3c(C)c(OC(C)C(=O)Nc4ccc(CN5CCOCC5)cc4)ccc23)cc1 (stereo not drawn),.,.,.,.,.,/,/
CCCS(=O)(=O)NC(=O)C1(C)CCCN(C(=O)c2cncc(Br)c2)C1 (stereo not drawn),/,.,/,/,/,/,/
O=C(Nc1cccnc1Cl)c1cc2c(s1)-c1ccccc1OC2,.,.,.,.,.,/,/
COc1ccc(/C(C)=N/NC(=O)c2nnn(-c3nonc3N)c2CN(C)c2ccccc2)cc1,.,.,50,.,/,.,/
CCCCn1c(=O)[nH]c(=O)c2c1nc(-c1ccc(CC)c([N+](=O)[O-])c1)n2C,.,/,.,.,.,/,/
CCOc1ccc(OCCn2c(=S)[nH]c3c(N)ncnc32)cc1,.,.,.,.,.,/,/
COc1ccc(NC(=O)CSc2nc3sc(C)c(C)c3c(=O)n2Cc2ccco2)cc1,.,.,87,/,.,.,/
O=C(C[C@@H]1CC[C@@H]2[C@H](COC[C@H](O)CN2C(=O)Nc2ccc(F)cc2)O1)NCCc1ccncc1,/,.,/,/,/,/,/
CCC(=O)Nc1nonc1-c1nc2ccccc2n1CCC(C)C,.,.,50,.,.,56,56
Cc1ccc(-n2c(N)c(C#N)c(-c3ccccc3)c(C#N)c2=O)cc1,.,.,.,.,.,/,/
